High-throughput results from PubChem BioAssay.
Hits are enriched below; roughly 3.5% of the tested compounds scored in any of these assays.
Mtb UGM inh – blocks M. tuberculosis UGM enzyme | P9WIQ1 | purified UGM, fluorescence polarization probe displacement | inhibition, % at 10 µM | actives 0.06% (n = 320,000); in the data active = inhibition above about 10%, passing the limit was not always enough
Target sequence (P9WIQ1 whole entry, looked up): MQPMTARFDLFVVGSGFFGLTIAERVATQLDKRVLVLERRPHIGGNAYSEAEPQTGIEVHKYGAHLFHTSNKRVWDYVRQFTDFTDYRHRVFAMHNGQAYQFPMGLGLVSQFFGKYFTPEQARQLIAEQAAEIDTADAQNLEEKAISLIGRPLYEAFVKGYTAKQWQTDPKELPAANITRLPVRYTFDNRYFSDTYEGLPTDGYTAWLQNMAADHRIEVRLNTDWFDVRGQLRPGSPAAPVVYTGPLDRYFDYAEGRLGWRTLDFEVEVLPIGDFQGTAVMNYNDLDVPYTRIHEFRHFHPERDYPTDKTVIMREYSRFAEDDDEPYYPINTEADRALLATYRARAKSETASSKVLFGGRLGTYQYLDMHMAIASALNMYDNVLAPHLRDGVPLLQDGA
FBA Mtb inh – inhibits M. tuberculosis FBA enzyme; P9WQA3; purified M. tuberculosis FBA, fluorescence read-out; inhibition, % at 1 µM; actives 2.3% (n = 360,000); AID 588726; in the data active = inhibition above about 27%;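 also: 0% = vehicle and 100% = reference inhibitor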
FadD28 FP inh – blocks FadD28 binding to the bisubstrate probe. AID 588549. actives 0.22% (n = 360,000). fluorescence polarization. inhibition, % at 12.5 µM; in the data active = inhibition above about 8.5%, passing the limit was not always enough
Mtb hypoxia rep – inhibitors of hypoxia-regulated fluorescent reporter in Mycobacterium tuberculosis | fluorescence inhibition, % (test concentration not listed) | M. tuberculosis hypoxia-regulated fluorescent reporter, fluorescence | actives 0.1% (n = 300,000); in the data active = fluorescence inhibition mostly above about 23%, no sharp cut-off; inactive = mostly below about 17%
GDH-TPI inh – counter-screen for M. tuberculosis FBA inhibitors: GDH-TPI coupled enzymes. GDH-TPI coupled enzyme counterscreen, NADH absorbance. inhibition, % at 4.8 µM. actives 1.2% (n = 360,000). AID 588335; in the data active = inhibition above about 30%;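 also: 0% = DMSO wells and 100% = wells lacking the enzyme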
Rv3671c protease – Rv3671c (M. tuberculosis) protease inhibition; P9WHR9; inhibition, % at 5.96 µM; actives 0.048% (n = 320,000); in the data active = inhibition above about 38%;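 also: extracellular domain of Rv3671c used as enzyme; 0% = enzyme with DMSO and 100% = no enzyme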
* hit, by the source's call; x = no result given; + = active, no number.

SMILES | Mtb UGM inh | FBA Mtb inh | FadD28 FP inh | Mtb hypoxia rep | GDH-TPI inh | Rv3671c protease
CCCOc1ccccc1OCC(=O)N1CCN(S(=O)(=O)c2ccc(Cl)cc2)CC1 | -1.6 | -4.3 | 3.6 | 32.5* | 7.7 | -0.8
N#Cc1c(SCC(=O)Nc2nc3ccccc3s2)sc2c(O)cc(=O)[nH]c12 | 6.2 | 0.3 | 12.1* | -1.2 | 22.8 | -32.6
CCOC(=O)N1CCC(NC(=S)Nc2ccc3nc(N4CCN(CC)CC4)cc(C)c3c2)CC1 | 1.8 | 13.5 | -2.9 | 1.4 | 35.4* | -0.4
Cc1cc(C)cc(-n2c(C)cc(C=NNC(=O)CSc3ncccn3)c2C)c1 | x | x | x | 4.9 | x | x
O=c1[nH]c(=O)n(CCC2=CCCCC2)c(O)c1C=NCc1cccnc1 | 1.5 | -1.5 | -0.5 | 4.0 | 3.5 | 2.5
CC(/C=C1\SC(=S)N(NC(=O)c2cccc(O)c2)C1=O)=C\c1ccccc1 | -3.2 | -4.0 | -5.0 | 6.4 | 10.2 | -42.1
COc1cccc(/C=C2\SC(=O)N(CCC(=O)N3CCCCC3CCO)C2=O)c1 (stereo not given) | 1.4 | -0.6 | -0.9 | 2.1 | 30.8* | -8.3
CN=C1c2cc3c(Br)c(OC)ccc3n2CCN1C | 1.3 | 0.1 | -0.2 | 8.7 | 32.3* | -1.5
CC1(C)OC(=O)C(=CNc2ccccc2F)C(=O)O1 | 3.4 | 0.3 | -3.2 | 6.7 | 12.0 | -3.8
COc1ccc(NC(=O)CNc2ccccc2N2CCCC2=O)cc1S(=O)(=O)N1CCOCC1 | -2.4 | -1.1 | 10.2* | 9.3 | 1.9 | -3.6
C/C(=N\NC(=O)c1cccc(C)c1)c1ccc(N2CCOCC2)cc1 | -1.0 | 4.4 | -0.8 | x | 34.0* | -2.9
CC1=NN(C(N)=S)C(=O)C1N=Nc1c(C)n(C)n(-c2ccccc2)c1=O (stereo not given) | 1.4 | -11.3 | 1.4 | -7.0 | 30.6* | 2.2
CC(C)[C@H]1C(=O)N2CCC[C@H]2[C@]2(O)O[C@](NC(=O)[C@@H]3C=C4c5cccc6[nH]cc(c56)C[C@H]4N(C)C3)(C(C)C)C(=O)N12 | 9.6 | 4.7 | -1.6 | x | 4.3 | -36.6
CC(=NNc1ccc(Cl)c(C(=O)O)c1)c1ccc[nH]1 | x | x | x | 3.6 | x | x
CCCCOc1ccc(/C=C/C(=O)Nc2ccc(C(N)=O)cc2)cc1 | -0.2 | -1.1 | -2.5 | 9.6 | 16.2 | -15.0
O=C(NC1CC2CCCC(C1)N2CC(=O)N1CCCc2ccccc21)C1CCCCC1 (stereo not given) | 0.8 | 190.6* | -0.1 | 20.8 | 9.9 | -16.4
CC1CN(C(C)CO)C(=O)c2cccc(NS(=O)(=O)c3cn(C)cn3)c2OC1CN(C)CC1CCCCC1 (stereo not given) | x | x | x | 13.0 | x | x
O=C1CCCC/C1=C\Nc1ccc(S(=O)(=O)Nc2cnc3ccccc3n2)cc1 | 1.2 | 3.6 | 2.1 | 4.2 | 37.5* | -2.6
CC(=O)N=c1c(C#N)cc2c(=O)n3cccc(C)c3nc2n1Cc1ccco1 | 1.4 | + | -1.3 | 9.9 | 8.6 | 8.3
c1ccc(-c2csc(-c3ccncc3)n2)cc1 | -1.4 | 4.9 | -0.4 | -2.7 | 2.5 | -7.6
O=c1ccc(/C=C/c2ccccc2)nn1Cc1ccccc1 | -1.8 | 25.4 | -5.8 | x | 10.8 | -4.0
O=C(NN=Cc1ccc(O)cc1)C(=O)NN=Cc1ccc(O)cc1 | x | -7.2 | -7.8 | 17.9 | 67.8* | x
Cc1onc(-c2ccccc2)c1C(=O)N/N=C/c1ccc([N+](=O)[O-])c(O)c1 | 2.7 | -4.1 | 0.0 | x | 18.5 | -5.1
Cc1cc(=O)oc2cc(OCC(O)CN3CCc4ccccc4C3)ccc12 (stereo not given) | 1.0 | 49.8* | -2.2 | x | 13.7 | 4.8
CCC(C)C1CNC(=S)N1CCc1cccc2ccccc12 (stereo not given) | x | x | x | 11.0 | x | x
SMILES | Mtb UGM inh | FBA Mtb inh | FadD28 FP inh | Mtb hypoxia rep | GDH-TPI inh | Rv3671c protease
O=C(Cc1c[nH]c2ccccc12)NN=Cc1ccccc1O | x | x | x | 3.2 | x | x
CC(=NNC(=O)C1CC1)c1ccc(OC(F)F)cc1OC(F)F | x | x | x | 15.1 | x | x
Cc1nnc(Nc2ccc(S(N)(=O)=O)cc2)c2ccccc12 | 0.8 | 1.2 | -3.5 | 4.5 | 34.3* | -3.1
C#CCn1c2ccccc2c(=O)n1C(C)C | x | 121.4* | 0.7 | x | x | x
Nc1ccc(C(=O)N/N=C/c2cn(Cc3ccccc3)c3ccccc23)cc1 | -0.3 | 1.4 | -0.5 | x | 36.5* | x
Fc1ccc(/C=N/Nc2cc(N3CCOCC3)ncn2)cc1 | 1.7 | 1.4 | -3.6 | x | 16.2 | -1.5
Nc1c(C(=O)OC2CCCCC2)c2nc3ccccc3nc2n1CC1CCCO1 (stereo not given) | 1.6 | 149.2* | -6.0 | 0.0 | 18.4 | -12.3
CCCNC(=O)OCC1OC(CCON=CC(NS(=O)(=O)c2ccc(C)cc2)C(C)C=CCC(=O)OC)C=CC1Oc1ccc(OC)cc1 (stereo not given) | x | x | x | 13.5 | x | x
